DT40 TDP1 no CPT = qHTS for Inhibitors of human tyrosyl-DNA phosphodiesterase 1 (TDP1): qHTS in cells in absence of CPT; 420,000 compounds, 15% hits; Potency, µM (titrated, usually from 46.2 µM), hits mostly inhibitors; AID 686978, 2013; DT40 Tdp1-/- hTDP1 cells, no CPT, ATP luminescence, 48 h; also: nearly all actives have a fitted effect of over 55% in size
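Chicken DT40 Tdp1-/- cells complemented with human TDP1, screened without camptothecin (DMSO vehicle only), 400 cells/well. Compounds pin-transferred, cells incubated at 37 °C for at least 48 hr. Growth read as ATP-dependent luminescence (CellTiter-Glo, 30 min at RT).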
TDP1 inh = qHTS Assay for Inhibitors of Tyrosyl-DNA Phosphodiesterase (TDP1); Tyrosyl-DNA phosphodiesterase 1 (Homo sapiens), Q9NUW8; recombinant TDP1, AlphaScreen DNA substrate cleavage; Potency, µM (highest dose often 130 µM), actives largely listed as inhibitors; 350,000 compounds, 0.28% hits; AID 485290, 2010; also: nearly all actives have a fitted effect of over 40% in size
Target sequence (Q9NUW8 whole entry, looked up): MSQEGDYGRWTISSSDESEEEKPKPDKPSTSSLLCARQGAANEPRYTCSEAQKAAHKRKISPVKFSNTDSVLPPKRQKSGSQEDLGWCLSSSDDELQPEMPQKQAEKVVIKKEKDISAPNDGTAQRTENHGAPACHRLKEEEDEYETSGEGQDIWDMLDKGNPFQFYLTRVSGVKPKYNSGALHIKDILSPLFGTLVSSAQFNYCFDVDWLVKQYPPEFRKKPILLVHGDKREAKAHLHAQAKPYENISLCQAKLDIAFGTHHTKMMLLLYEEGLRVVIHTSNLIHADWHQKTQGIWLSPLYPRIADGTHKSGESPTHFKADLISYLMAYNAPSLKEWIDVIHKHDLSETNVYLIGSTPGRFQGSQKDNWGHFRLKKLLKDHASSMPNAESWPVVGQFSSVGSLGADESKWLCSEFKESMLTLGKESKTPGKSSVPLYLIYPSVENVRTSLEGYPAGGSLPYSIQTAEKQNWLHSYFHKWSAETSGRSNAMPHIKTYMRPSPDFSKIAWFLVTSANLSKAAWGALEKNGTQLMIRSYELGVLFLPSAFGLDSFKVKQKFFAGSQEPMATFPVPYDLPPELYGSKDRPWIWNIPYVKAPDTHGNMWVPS
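E. coli-derived human Tdp1, 1 nM final. Cpd preinc 15 min RT; substrate 15 nM final, 5 min RT; AS bead mix 10 ug/ml final, 10 min RT. Signal loss = tyrosine-FITC cleavage. No-enzyme wells = max signal.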
miR-21 reporter = qHTS Assay for Modulators of miRNAs and/orActivators of miR-21; HeLa miR-21 FLuc reporter, luciferase, 48 h; Potency, µM (top dose mostly 38.3 µM), usual class: activators; 340,000 tested, under 10 active;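 also: miR-21 action dims this reporter so a rising signal means less miR-21 action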
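Using DMEM plus 10% FBS, HeLa miR-21-FLuc cells are incubated with test compounds (final up to about 40uM) for 48 hours; firefly luciferase signal is then imaged following reagent-mediated lysis.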
uPA surface inh = qHTS for Inhibitors of Cell Surface uPA Generation | 330,000 compounds, 0.31% hits | cell surface uPA generation assay, qHTS | Potency, µM (doses to about 38.3 µM), most hits filed as inhibitors; active = well fitted inhibition curve with a large enough effect; inconclusive = small, poorly fitted or top-dose-only effect; inactive = no such curve, though single readings can be large or run the other way; tested in mouse RAW 264.7 cells; also: nearly all actives have a fitted effect of over 55% in size
DT40 TDP1 CPT = qHTS for Inhibitors of human tyrosyl-DNA phosphodiesterase 1 (TDP1): qHTS in cells in presence of CPT. chicken DT40 Tdp1-/-;hTDP1 cells + 20 nM CPT, ATP luminescence, 48 h. AID 686979, 2013. Potency, µM (top dose mostly 46.2 µM), usual class: inhibitors. 420,000 compounds, 12% hits; also: nearly all actives have a fitted effect of over 55% in size
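Chicken DT40 Tdp1-/- cells complemented with human TDP1, 400 cells/well, exposed to compounds plus 20 nM camptothecin for at least 48 h at 37 C; viability read as ATP content by CellTiter-Glo luminescence.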
Hits are given with their value; [ ] = another dose, or the depositor's remark. Sampled rows, rich in hits. Any-hit rate of the full collection: about 16%. Unless noted, calls follow the shape of the dose curve; as a rule, active = well fitted curve in the direction sought with a large enough effect; inconclusive = small, poorly fitted or top-dose-only effect, or another doubt; inactive = no such curve, though single readings can be large; an effect the other way counts as inactive or inconclusive.

COCC(=O)OCC(=O)Nc1cc([N+](=O)[O-])ccc1Cl was read as DT40 TDP1 no CPT inactive, TDP1 inh inactive, miR-21 reporter inactive, uPA surface inh inactive and DT40 TDP1 CPT inactive.
CCCCC(C)/C=C(C)/C=C(\C)C(=O)NC1=CC(O)(/C=C/C=C/C=C/C(=O)NC2=C(O)CCC2=O)C2OC2C1=O (stereo not drawn) was read as TDP1 inh inactive.
Screening Cc1ccc(-c2cc3nc(NCCOc4ccccc4Cl)n(C)c(=O)c3s2)cc1 returned DT40 TDP1 no CPT inactive and DT40 TDP1 CPT inconclusive.
For Cc1ccc(NC(=O)c2ccc(CSc3ccccn3)cc2)cc1 the results were DT40 TDP1 no CPT 23µM, TDP1 inh inactive, miR-21 reporter inactive, uPA surface inh inactive and DT40 TDP1 CPT inconclusive.
COc1ccc(S(=O)(=O)N2CCCOC2CNC(=O)C(=O)NCc2cccnc2)cc1 (stereo not drawn) was read as DT40 TDP1 no CPT inactive, TDP1 inh inactive, miR-21 reporter inactive, uPA surface inh inactive and DT40 TDP1 CPT inactive.
`CCn1c(CSc2nc(C)cs2)nc2cc(S(=O)(=O)N(C)C)ccc21` gave DT40 TDP1 no CPT inactive, TDP1 inh inactive, miR-21 reporter inactive, uPA surface inh inactive and DT40 TDP1 CPT inactive.
Screening CCOc1ncccc1C(=O)NCc1ccc(OC)c(OC)c1 returned DT40 TDP1 no CPT inconclusive, TDP1 inh inactive, miR-21 reporter inactive, uPA surface inh inactive and DT40 TDP1 CPT inactive.
`CC(C)(C)C(=O)Nc1cc(S(=O)(=O)Nc2ccc(Cl)cc2)ccc1Cl` gave DT40 TDP1 no CPT 23.1µM, TDP1 inh inactive, miR-21 reporter inactive, uPA surface inh inactive and DT40 TDP1 CPT 18.4µM.
`O=S1(=O)CC(N2CCC(Cc3ccccc3)CC2)CN1CCc1ccccc1` (stereo not drawn) gave DT40 TDP1 no CPT 21µM and DT40 TDP1 CPT inconclusive.
`CC(O)(c1cccnc1)c1nc(-c2ccoc2)cs1` (stereo not drawn) gave DT40 TDP1 no CPT inactive and DT40 TDP1 CPT inactive.
COc1ccccc1CNC(=O)c1oc2ccc3c(c2c1C)C(=O)CC(C)(C)O3 was read as DT40 TDP1 no CPT 16.4µM, TDP1 inh inactive, miR-21 reporter inactive and DT40 TDP1 CPT inconclusive.
Screening CCN(CC)CCCN(Cc1cc2ccc(C)c(C)c2[nH]c1=O)C(=O)NC1CCCCC1 returned DT40 TDP1 no CPT inconclusive, TDP1 inh inactive, miR-21 reporter inactive and DT40 TDP1 CPT inconclusive.
For CN(Cc1ccccc1)S(=O)(=O)c1ccc(NC(=O)c2cc(=O)c3ccccc3o2)cc1 the results were DT40 TDP1 no CPT 16µM, TDP1 inh inactive, miR-21 reporter inconclusive and DT40 TDP1 CPT 13µM.
Screening COc1ccc(C2=NN(C(=O)c3cccs3)C(O)(C(F)(F)F)C2)cc1 (stereo not drawn) returned DT40 TDP1 no CPT 16µM, TDP1 inh inactive, miR-21 reporter inactive, uPA surface inh inactive and DT40 TDP1 CPT inconclusive.
Nc1ccc(Cl)cc1Cl was read as TDP1 inh inactive.
COCCSc1nnc(NC(=O)CCS(=O)(=O)c2ccccc2)s1 was read as DT40 TDP1 no CPT 13µM, TDP1 inh inactive[0.0935 µM], miR-21 reporter inactive, uPA surface inh inactive and DT40 TDP1 CPT 7.3µM.
`CN(CC(=O)NCCC1=CCCCC1)S(=O)(=O)c1ccc2c(c1)c(=O)n(C)c(=O)n2C` gave DT40 TDP1 no CPT inconclusive, TDP1 inh inactive, miR-21 reporter inactive, uPA surface inh inactive and DT40 TDP1 CPT 8.2µM.
For COC(=O)CS(=O)(=O)c1nnc([C@H](Cc2ccccc2)NC(=O)OC(C)(C)C)o1 the results were DT40 TDP1 no CPT 1.64µM, TDP1 inh inactive, miR-21 reporter inconclusive, uPA surface inh inactive and DT40 TDP1 CPT 1.46µM.
Screening Cc1cccc(NC(=O)c2cc(S(=O)(=O)N(C)c3ccc(F)cc3)ccc2Cl)n1 returned DT40 TDP1 no CPT 8.2µM, uPA surface inh inactive and DT40 TDP1 CPT inconclusive.
`CN(C)S(=O)(=O)c1ccc(C(=O)Nc2cc(S(=O)(=O)Nc3ccccc3Cl)ccc2N2CCCCC2)cc1` gave DT40 TDP1 no CPT 16µM, TDP1 inh inactive, miR-21 reporter inactive, uPA surface inh inactive and DT40 TDP1 CPT 8.2µM.
`COc1ccc(C(=O)N2CCN(S(=O)(=O)c3ccc4c(c3)OCCO4)CC2)cc1OC` gave DT40 TDP1 no CPT inactive, TDP1 inh inactive, uPA surface inh inconclusive and DT40 TDP1 CPT inactive.
Cc1sc2nc3ccc(NCc4ccco4)nn3c(=O)c2c1C was read as DT40 TDP1 no CPT 20.6µM, TDP1 inh inactive, miR-21 reporter inactive, uPA surface inh inactive and DT40 TDP1 CPT inconclusive.
For O=C(Nc1ccc(S(=O)(=O)N2C[C@@H]3C[C@@H](C2)c2cccc(=O)n2C3)cc1)c1ccc(F)cc1 the results were DT40 TDP1 no CPT inactive, TDP1 inh inactive, uPA surface inh inactive and DT40 TDP1 CPT inactive.
For COc1c(C(=O)Nc2ccccc2N2CCOCC2)cc2ccccc2c1Br the results were DT40 TDP1 no CPT 23.1µM, uPA surface inh inactive and DT40 TDP1 CPT inconclusive.
OC(COCc1cccs1)CN1CCN(c2cccc(C(F)(F)F)c2)CC1 (stereo not drawn) was read as DT40 TDP1 no CPT 21µM, TDP1 inh inactive, miR-21 reporter inactive, uPA surface inh inactive and DT40 TDP1 CPT 18µM.
Cc1cc(C)cc(N(CCC(=O)Nc2nnc(C)s2)S(=O)(=O)c2ccc(Cl)cc2)c1 was read as DT40 TDP1 no CPT 23µM, TDP1 inh inactive, miR-21 reporter inactive, uPA surface inh inactive and DT40 TDP1 CPT inconclusive.
CNC(=O)c1sc2ncccc2c1-n1cccc1 was read as DT40 TDP1 no CPT inconclusive, TDP1 inh inactive, miR-21 reporter inactive and DT40 TDP1 CPT inactive.
Screening CC(C)C(C=Cc1ccccc1)=NNS(=O)(=O)c1ccccc1 returned DT40 TDP1 no CPT inactive and DT40 TDP1 CPT 8.2µM.
For OC(c1ccc(F)cc1)c1nc(-c2ccncc2)cs1 (stereo not drawn) the results were DT40 TDP1 no CPT 7.31µM and DT40 TDP1 CPT 7.31µM.
CN(C)C(CNC(=O)c1cc(S(=O)(=O)N(C)c2ccc(F)cc2)ccc1Cl)c1cccs1 (stereo not drawn) was read as DT40 TDP1 no CPT 5.8µM, uPA surface inh inactive and DT40 TDP1 CPT 5.8µM.
Screening Cc1cc2cc3c(cc2nc1SCC(=O)O)CCC3 returned DT40 TDP1 no CPT inactive, TDP1 inh inactive, miR-21 reporter inactive, uPA surface inh inactive and DT40 TDP1 CPT inactive.
